Screen size: about 260,000 compounds; about 1,500 (0.58%) were called active. Not shown: some 5% with an inconclusive outcome.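 Rule for the calls: active = inhibition above a set limit at one or more doses, reproduced on every date tested; inconclusive = results disagree between test dates, or hit never tested in dose response; inactive = the rest.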 The list is a sample of the results. Results with a measured potency or affinity are listed apart.
molecular target: Virion infectivity factor (Human immunodeficiency virus type 1 group M subtype B (isolate BH10)) + Virion infectivity factor (Human immunodeficiency virus type 1 group M subtype B (isolate BRU/LAI)) + Virion infectivity factor (Human immunodeficiency virus type 1 group M subtype B (isolate PCV12)) + Virion infectivity factor (Human immunodeficiency virus type 1 group M subtype B (isolate HXB2)) + DNA dC->dU-editing enzyme APOBEC-3G (Homo sapiens) (UniProt P69720+P69721+P69722+P69723+Q9HC16); assay: HIV-1 Vif–A3G interaction blockers – biochemical, TR-FRET, GST-Vif 1-94, biotin-A3G peptide, dose response retest, primary screen (AID 1117319); details: TR-FRET GST-Vif / biotin-A3G peptide binding; stronger effect = higher value;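 note: Vif residues 1-94 fused to GST binding biotinylated APOBEC3G peptide 110-148; 0% = full assay without inhibitor and 100% = GST in place of GST-Vif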

inhibition, inactive:
COc1ccc2[nH]c(C(=O)Nc3cccc(C)n3)cc2c1 -5.53%
CCOc1cc(C#N)ccc1OCC(=O)N1CCN(C(=O)c2cccs2)CC1 -1.5%
Cc1cccc(C)c1OCC(=O)NCC1CCCO1 (centres undefined) -4.95%
CCOCCCNC(=O)/C=C1\Sc2ccccc2N(Cc2ccccc2F)C1=O -8.36%
CCOC(=O)c1ccccc1NS(=O)(=O)c1ccc(S(=O)(=O)N2CCCC2)cc1 2.58%
Cc1ccc(C)c(NC(=O)CN(C)C(=O)c2cccc(S(=O)(=O)N(C)C)c2)c1 5.71%
COc1ccc(NC(=O)CN(C)C(=O)c2ccc3ccccc3c2)cc1 7.66%
CN(CC(=O)Nc1cccc(F)c1)C(=O)c1cccc(N2C(=O)CCC2=O)c1 -2.88%
CN(CC(=O)Nc1cccc(F)c1)C(=O)c1ccc(C(=O)c2ccccc2)cc1 0.25%
COc1ccc(NC(=O)CN(C)C(=O)c2cccc(Oc3ccccc3)c2)cc1 -4.86%
O=C(NNC(=O)c1cccc(-n2cccc2)c1)c1ccccc1 7.05%
Cc1ccc(C)c(NC(=O)CN(C)C(=O)c2cccc(N3C(=O)CCC3=O)c2)c1 -0.71%
O=C(NNC(=O)c1cccc(-n2cccc2)c1)c1ccc(F)cc1 16%
O=C(CCCCn1ccc(=O)[nH]c1=O)Nc1ccc(O)c(C(=O)O)c1 -11.5%
Cc1ccsc1-c1nc(CN(C)C(C2CC2)C2CC2)c(C)o1 4.23%
COc1cc2c(cc1OC)CN(Cc1nc3ccsc3c(=O)[nH]1)CC2 7.56%
COc1ccc(N2CCN(Cc3nc4c(c(=O)[nH]c(=O)n4C)n3CC(C)=O)CC2)cc1 8.98%
Cc1ccc(SCC(=O)Nc2ccc(N3CCOCC3)cc2)cc1C -8.83%
COc1ccc(NC(=O)NNS(=O)(=O)c2ccc(OC)c(OC)c2)c(OC)c1 5.71%
O=C(Nc1ccc(S(=O)(=O)N2CCCCC2)cc1)c1ccccc1Cl 0.17%
Cc1ccc(CSCC(=O)NCc2ccc3c(c2)OCO3)cc1 14.3%
COc1cc2c(cc1OC)CN(C(=O)c1cccc(S(=O)(=O)N3CCc4ccccc43)c1)CC2 8.84%
CCN(CC(=O)Nc1c(F)cccc1F)C(=O)c1cccc(-n2cnnn2)c1 -3.65%
Cc1ccc(NC(=O)CN(C)C(=O)c2cccc(Br)c2)cc1 -1.1%
Cc1cccc(NC(=O)CNC(=O)c2ccc3nc[nH]c3c2)c1C 9.97%
Cc1cccc(C)c1NC(=O)CN(C)C(=O)c1cccc(-n2cccc2)c1 9.97%
CCN(CC(=O)Nc1ccc(NC(C)=O)cc1)C(=O)c1cccc(-n2cccc2)c1 16.2%
O=C(CNC(=O)c1cccc(-n2cccc2)c1)Nc1ccccc1Br 4.99%
CN(CC(=O)Nc1ccccc1C(F)(F)F)C(=O)c1cccc(-n2cccc2)c1 6.51%
CN(CC(=O)Nc1ccccc1Cl)C(=O)c1cccc(-n2cccc2)c1 -0.39%
O=C(CCNS(=O)(=O)c1ccc(F)cc1)N1CCN(c2ncccn2)CC1 -6.24%
Cc1oc2cc3oc(=O)c(CCC(=O)NCCC(=O)O)c(C)c3cc2c1C 2.04%
O=C(O)c1cccc2c1C(=O)c1cc([N+](=O)[O-])cc([N+](=O)[O-])c1-2 6.48%
COc1ccc(C2c3ccsc3CCN2C(=O)NC(C)(C)C)cc1 (centres undefined) -4.12%
COCCN(C(=O)COC(=O)CCOc1ccccc1)c1c(N)n(Cc2ccccc2)c(=O)[nH]c1=O 0.29%
COc1ccc(NC(=O)CSc2ncnc3c2cnn3Cc2ccccc2)cc1OC 23.2%
O=C(Nc1cccc2ccccc12)N1CCN(Cc2ccccc2)CC1 20.5%
COC(=O)CSc1nnc(-c2ccccn2)n1N -2.48%
CCOC(=O)N1CCN(CC(=O)Nc2ccc(OC)cc2)CC1 -0.76%
Cc1ccc(C(CC(=O)N2CCCCC2)c2ccccc2)c(O)c1C (centres undefined) -1.48%
COc1cc(Cl)c(C)cc1NC(=O)CN1C(=O)C2CCCCC2C1=O (centres undefined) -15.8%
O=C(NCC1CCCO1)c1ccc(CS(=O)(=O)c2ccc(Cl)cc2)o1 (centres undefined) 0.48%
Cc1ccc(CC(=O)NNC(=O)c2cccs2)cc1C -2.08%
O=c1cc(CO)oc(C(Nc2ccccn2)c2ccc(C(F)(F)F)cc2)c1O (centres undefined) 10.8%
COc1ccc(C(Nc2ccccn2)c2oc(CO)cc(=O)c2O)cc1 (centres undefined) 20.9%
CN(c1ccccc1)S(=O)(=O)c1ccc(C(=O)NCC2CCCO2)cc1 (centres undefined) 6.12%
O=[n+]1c2c(n([O-])c3cc(F)ccc31)CCCC2 11.7%
O=[n+]1c2c(n([O-])c3cc(F)c(N4CCCC4)cc31)CCC2 25.7%
O=[n+]1c2c(n([O-])c3cc(Br)ccc31)CCCC2 30%
O=[n+]1c2c(n([O-])c3c1CCCC3)CCCC2 3.36%
O=[n+]1c2c(n([O-])c3ccccc31)CCCC2 9.07%
CCOc1ccc2c(c1)n([O-])c1c([n+]2=O)CCCC1 23.4%
Cc1ccc2c(c1)n([O-])c1c([n+]2=O)CCCC1 1.62%
O=[n+]1cc(-c2ccc(Br)cc2)n([O-])c2c1CCC2 3.02%
Cc1ccc2oc3nc(C)c(C(=O)O)cc3c(=O)c2c1 3.05%
CCN(CC)CCn1c(=S)[nH]c2cc(C(=O)NCCc3ccc(OC)c(OC)c3)ccc2c1=O -5.2%
S=c1[nH]nc2nnc3ccccc3n12 -8.57%
COCCN1C(=O)c2[nH]nc(-c3ccccc3O)c2C1c1ccc(OC)cc1 (centres undefined) 4.2%
CCOC(=O)C1=C(C)N(C)C(=S)NC1c1cc(OC)ccc1OC (centres undefined) 29.4%
